For some of these results: Entries with a potency or affinity are not part of this list.
Legend:
Parameters in all cases: scale not given: direction of the effect not stated beside the values
[1] = biological target: Protein translocase subunit SecA (Escherichia coli (strain K12)) (UniProt P10408); assay: Assay to Identify E. coli SecA ATPase Inhibitors; assay type: functional; details: 30 µM
[2] = biological target: T1, Ubiquitin-activating enzyme e1, putative (Leishmania donovani (strain BPK282A1)) (UniProt E9BSI1); assay: Leishmania donovani Ubiquitin Activating Enzyme (LdE1); assay type: functional; details: 30 µM
T1 sequence (whole entry): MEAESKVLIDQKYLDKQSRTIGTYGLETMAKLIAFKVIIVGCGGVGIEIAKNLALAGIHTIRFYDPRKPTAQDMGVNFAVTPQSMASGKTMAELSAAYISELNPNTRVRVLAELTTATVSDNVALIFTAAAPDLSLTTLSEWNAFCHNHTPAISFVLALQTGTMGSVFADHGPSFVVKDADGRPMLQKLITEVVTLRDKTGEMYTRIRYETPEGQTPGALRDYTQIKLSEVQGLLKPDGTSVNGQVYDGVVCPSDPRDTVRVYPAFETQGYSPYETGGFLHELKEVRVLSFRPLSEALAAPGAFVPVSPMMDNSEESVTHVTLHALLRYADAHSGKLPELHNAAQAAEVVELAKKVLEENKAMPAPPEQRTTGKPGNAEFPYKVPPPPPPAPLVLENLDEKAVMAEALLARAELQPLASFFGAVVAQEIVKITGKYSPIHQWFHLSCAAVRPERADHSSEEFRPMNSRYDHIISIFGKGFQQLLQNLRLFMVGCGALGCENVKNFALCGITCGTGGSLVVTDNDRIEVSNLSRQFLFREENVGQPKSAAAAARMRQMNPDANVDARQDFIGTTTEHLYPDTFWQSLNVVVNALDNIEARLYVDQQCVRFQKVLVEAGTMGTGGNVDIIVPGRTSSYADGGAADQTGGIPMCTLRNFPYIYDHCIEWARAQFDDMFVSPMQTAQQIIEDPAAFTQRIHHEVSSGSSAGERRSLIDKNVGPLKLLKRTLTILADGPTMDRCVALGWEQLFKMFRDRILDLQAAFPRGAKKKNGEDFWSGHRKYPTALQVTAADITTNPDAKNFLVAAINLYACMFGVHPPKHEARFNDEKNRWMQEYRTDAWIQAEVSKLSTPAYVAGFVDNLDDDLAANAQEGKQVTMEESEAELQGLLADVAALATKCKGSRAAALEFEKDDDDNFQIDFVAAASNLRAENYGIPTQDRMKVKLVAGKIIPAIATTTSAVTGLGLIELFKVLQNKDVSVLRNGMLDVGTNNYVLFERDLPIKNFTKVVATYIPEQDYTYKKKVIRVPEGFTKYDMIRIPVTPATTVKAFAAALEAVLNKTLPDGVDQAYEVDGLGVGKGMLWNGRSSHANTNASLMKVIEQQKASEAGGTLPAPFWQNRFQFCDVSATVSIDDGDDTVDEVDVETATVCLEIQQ

[3] = biological target: AMP-activated protein kinase, AMPK (Homo sapiens) (UniProt P54646+O43741+P54619+Q9UGJ0+Q9Y478+Q13131+Q9UGI9); assay: AMP-dependent Kinase enzyme assay. An in vitro enzyme assay that detects ADP turnover that is directly proportional to AMPK activity. This uses naive AMPK that is activated during the assay with MK-8722; assay type: functional; details: 30 µM
[4] = biological target: Sialic acid-binding Ig-like lectin 9 (Homo sapiens) (UniProt Q9Y336); assay: Hs-Siglec9 ALPHAscreen SOP 20170721; details: 10 µM
[5] = system: Trypanosoma cruzi; assay: Trypanosoma cruzi phosphomannomutase and mannose-1-phosphate guanylyltransferase assay; assay type: functional; details: 10 µM
[6] = biological target: T2, Arginase-2, mitochondrial (Homo sapiens) (UniProt P78540); assay: in vitro enzyme assay to detect the production of urea directly proportional to the activity of Arginase II; assay type: functional; details: 33.3 µM; note: in the data most compounds retested in dose-response had high values
T2 sequence (whole entry): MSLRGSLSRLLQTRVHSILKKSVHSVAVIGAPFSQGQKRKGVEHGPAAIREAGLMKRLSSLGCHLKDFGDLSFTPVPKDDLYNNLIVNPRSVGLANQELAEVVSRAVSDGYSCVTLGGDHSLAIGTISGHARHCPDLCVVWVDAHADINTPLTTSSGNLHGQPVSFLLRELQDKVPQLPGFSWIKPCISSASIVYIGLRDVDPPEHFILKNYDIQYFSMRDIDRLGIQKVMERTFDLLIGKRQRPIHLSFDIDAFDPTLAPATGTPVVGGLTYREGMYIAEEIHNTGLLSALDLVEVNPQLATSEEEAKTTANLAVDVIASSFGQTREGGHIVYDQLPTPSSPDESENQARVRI

[7] = biological target: T3, Proteasome subunit beta (Trypanosoma cruzi) (UniProt O96673); assay: Trypanosoma cruzi proteasome chymotrypsin-like activity (TcProtChymo) assay.; note: in the data most compounds retested in dose-response had high values; assay type: functional; details: 9.37 µM
T3 sequence (whole entry): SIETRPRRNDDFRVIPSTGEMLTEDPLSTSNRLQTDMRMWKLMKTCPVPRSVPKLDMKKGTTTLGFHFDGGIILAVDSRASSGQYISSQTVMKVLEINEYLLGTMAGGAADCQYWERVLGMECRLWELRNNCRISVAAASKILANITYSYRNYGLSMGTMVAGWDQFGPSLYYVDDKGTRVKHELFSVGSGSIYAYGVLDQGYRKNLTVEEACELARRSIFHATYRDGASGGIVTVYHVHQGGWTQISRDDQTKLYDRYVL

[8] = species on record: Homo sapiens; assay: To identify inhibition of the IFN signalling (Jak-Stat) pathway via expression of an eGFP reporter gene under the control of an IFN-stimulated response element (ISRE) containing MxA promoter.; assay type: functional; details: 30 µM
[9] = biological target: T4, Tyrosyl-tRNA synthetase, putative (Trypanosoma cruzi (strain CL Brener)) (UniProt Q4DSP6); assay: Trypanosoma cruzi tyrosyl tRNA synthetase (TcYRS) _High Tyrosine SOP; assay type: functional; details: 30 µM; note: in the data most compounds retested in dose-response had high values
T4 sequence (whole entry): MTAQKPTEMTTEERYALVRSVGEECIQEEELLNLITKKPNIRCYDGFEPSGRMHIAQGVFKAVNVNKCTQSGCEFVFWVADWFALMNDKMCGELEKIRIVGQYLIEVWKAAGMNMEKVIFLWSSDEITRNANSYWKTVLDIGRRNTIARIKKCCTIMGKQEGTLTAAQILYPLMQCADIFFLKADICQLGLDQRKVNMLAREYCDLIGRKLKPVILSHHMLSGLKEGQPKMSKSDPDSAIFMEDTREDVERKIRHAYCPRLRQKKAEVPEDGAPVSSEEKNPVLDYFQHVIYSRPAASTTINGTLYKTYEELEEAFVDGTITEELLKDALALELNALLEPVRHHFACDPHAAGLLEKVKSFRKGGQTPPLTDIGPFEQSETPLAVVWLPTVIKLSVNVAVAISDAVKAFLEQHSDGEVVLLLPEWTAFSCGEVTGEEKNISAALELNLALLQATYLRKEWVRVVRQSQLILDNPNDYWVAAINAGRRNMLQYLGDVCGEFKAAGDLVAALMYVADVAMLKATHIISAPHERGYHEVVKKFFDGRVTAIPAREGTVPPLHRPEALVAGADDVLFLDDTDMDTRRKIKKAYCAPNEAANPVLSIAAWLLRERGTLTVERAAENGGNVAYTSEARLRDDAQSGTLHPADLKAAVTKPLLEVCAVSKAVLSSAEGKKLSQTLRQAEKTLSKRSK

[10] = biological target: T4, Tyrosyl-tRNA synthetase, putative (Trypanosoma cruzi (strain CL Brener)); assay: Trypanosoma cruzi tyrosyl tRNA synthetase (TcYRS) SOP; assay type: functional; details: 30 µM
[11] = biological target: Chromo domain-containing protein 1 (Saccharomyces cerevisiae (strain ATCC 204508 / S288c) (Baker's yeast)) (UniProt P32657); assay: ScCHD-1 Enzyme Inhibition Assay; assay type: functional; details: 30 µM; note: in the data most compounds retested in dose-response had high values
Sequence of Chromo domain-containing protein 1 (Saccharomyces cerevisiae (strain ATCC 204508 / S288c) (Baker's yeast)) (P32657 whole entry, the tested form may be a part): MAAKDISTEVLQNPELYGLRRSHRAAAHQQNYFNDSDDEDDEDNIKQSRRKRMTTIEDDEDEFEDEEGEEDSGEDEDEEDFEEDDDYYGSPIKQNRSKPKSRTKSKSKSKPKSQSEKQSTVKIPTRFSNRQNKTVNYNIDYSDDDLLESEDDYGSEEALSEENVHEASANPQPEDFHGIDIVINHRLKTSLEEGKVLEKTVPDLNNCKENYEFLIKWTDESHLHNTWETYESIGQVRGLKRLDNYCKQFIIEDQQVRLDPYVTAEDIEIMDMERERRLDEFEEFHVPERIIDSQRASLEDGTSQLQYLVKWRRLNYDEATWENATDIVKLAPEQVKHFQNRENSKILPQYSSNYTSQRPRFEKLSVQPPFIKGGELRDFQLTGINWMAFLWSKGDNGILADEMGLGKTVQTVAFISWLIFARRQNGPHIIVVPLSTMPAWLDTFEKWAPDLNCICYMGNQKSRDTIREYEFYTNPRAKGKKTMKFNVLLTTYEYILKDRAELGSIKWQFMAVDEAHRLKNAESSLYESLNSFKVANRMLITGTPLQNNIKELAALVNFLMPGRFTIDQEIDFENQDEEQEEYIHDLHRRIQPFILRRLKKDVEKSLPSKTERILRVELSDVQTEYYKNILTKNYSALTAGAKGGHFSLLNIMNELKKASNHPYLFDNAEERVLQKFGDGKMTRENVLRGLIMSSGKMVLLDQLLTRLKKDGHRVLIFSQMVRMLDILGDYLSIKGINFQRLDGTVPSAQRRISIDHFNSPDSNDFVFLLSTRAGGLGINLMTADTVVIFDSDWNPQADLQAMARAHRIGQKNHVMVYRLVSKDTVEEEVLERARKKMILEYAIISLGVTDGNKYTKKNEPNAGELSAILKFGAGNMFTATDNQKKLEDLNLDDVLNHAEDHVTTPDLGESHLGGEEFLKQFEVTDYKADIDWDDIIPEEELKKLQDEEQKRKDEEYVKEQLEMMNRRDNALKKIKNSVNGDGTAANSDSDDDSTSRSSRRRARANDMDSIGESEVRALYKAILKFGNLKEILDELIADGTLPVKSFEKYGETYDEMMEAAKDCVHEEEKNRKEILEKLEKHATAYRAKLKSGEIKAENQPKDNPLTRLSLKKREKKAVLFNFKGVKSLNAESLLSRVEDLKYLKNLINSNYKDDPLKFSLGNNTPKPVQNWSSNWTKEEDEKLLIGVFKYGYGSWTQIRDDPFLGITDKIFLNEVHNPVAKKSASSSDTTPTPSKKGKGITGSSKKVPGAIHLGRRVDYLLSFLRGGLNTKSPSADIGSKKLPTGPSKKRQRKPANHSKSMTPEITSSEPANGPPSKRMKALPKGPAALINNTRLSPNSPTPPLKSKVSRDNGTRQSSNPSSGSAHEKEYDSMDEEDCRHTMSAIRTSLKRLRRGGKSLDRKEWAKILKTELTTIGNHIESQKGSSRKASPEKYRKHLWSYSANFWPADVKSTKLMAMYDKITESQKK

Sequence of Protein translocase subunit SecA (Escherichia coli (strain K12)) (P10408 whole entry): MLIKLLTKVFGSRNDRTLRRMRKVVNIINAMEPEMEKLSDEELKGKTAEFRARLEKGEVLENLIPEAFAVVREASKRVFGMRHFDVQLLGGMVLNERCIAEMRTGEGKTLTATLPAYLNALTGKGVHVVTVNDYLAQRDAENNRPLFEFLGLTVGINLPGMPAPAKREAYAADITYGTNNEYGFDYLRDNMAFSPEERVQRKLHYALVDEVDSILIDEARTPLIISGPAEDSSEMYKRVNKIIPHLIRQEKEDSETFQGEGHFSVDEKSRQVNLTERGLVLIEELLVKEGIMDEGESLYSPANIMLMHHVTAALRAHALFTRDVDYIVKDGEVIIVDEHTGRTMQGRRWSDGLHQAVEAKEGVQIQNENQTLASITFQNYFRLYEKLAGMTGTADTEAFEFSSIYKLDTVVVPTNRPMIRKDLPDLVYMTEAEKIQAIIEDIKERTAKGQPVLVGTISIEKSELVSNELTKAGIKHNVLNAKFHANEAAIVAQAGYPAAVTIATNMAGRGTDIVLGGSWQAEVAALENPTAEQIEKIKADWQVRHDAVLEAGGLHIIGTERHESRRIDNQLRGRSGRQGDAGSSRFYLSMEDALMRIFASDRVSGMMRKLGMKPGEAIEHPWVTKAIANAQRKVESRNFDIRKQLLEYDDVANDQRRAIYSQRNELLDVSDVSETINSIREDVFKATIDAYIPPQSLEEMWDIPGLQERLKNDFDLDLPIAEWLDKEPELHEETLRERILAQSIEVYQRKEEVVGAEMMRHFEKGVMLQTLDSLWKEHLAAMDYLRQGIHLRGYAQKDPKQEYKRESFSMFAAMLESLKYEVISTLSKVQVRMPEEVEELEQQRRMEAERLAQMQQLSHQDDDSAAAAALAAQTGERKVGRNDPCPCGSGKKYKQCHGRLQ
Sequence of Sialic acid-binding Ig-like lectin 9 (Homo sapiens) (Q9Y336 whole entry): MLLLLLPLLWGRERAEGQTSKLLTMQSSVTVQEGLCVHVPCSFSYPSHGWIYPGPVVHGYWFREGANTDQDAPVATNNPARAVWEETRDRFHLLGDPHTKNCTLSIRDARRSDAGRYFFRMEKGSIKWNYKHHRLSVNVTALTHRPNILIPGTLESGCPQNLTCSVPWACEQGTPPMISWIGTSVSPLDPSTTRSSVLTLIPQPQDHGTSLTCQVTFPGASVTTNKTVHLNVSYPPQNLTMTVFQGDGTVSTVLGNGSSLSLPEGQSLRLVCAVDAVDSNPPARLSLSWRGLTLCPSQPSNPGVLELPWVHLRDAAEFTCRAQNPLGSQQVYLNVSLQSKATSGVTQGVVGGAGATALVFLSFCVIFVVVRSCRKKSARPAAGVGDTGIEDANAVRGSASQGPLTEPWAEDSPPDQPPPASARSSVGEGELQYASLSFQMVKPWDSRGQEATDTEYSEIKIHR

Row | Structure (SMILES) | Percent Effect [1] [%] | Percent Effect [2] [%] | Percent Effect [3] [%] | Percent Effect [4] [%] | Percent Effect [5] [%] | Percent Effect [6] [%] | Percent Effect [7] [%] | Percent Effect [8] [%] | Percent Effect [9] [%] | Percent Effect [10] [%] | Percent Effect [11] [%]
1 | CCCc1nnsc1C(=O)NCC1CCN(c2ccccn2)CC1 | -0.329 | 11 | -5.48 | 2.44 | 4.5 | 11.8 | 21.3 | 25.2 | 5.38 | 20 | -6.53
2 | c1ccc2sc(CN3CCOC(Cn4cncn4)C3)nc2c1 (stereo not drawn) | -1.57 | -8.11 | -9.39 | -1.81 | -6.51 | 0.401 | -4.68 | 42.5 | 1.48 | -6.17 | 4.42
3 | COCC(=O)N1CCN(C(=O)c2scnc2C)CC1 | -4.41 | 7.89 | 1.74 | 5.01 | 2.82 | -4.73 | 12.4 | 19.8 | 1.06 | 10.4 | 0.643
4 | CSc1ncccc1C(=O)N1C[C@H]2CC[C@@H]1CN(c1cnccn1)C2 | -6.82 | 7.79 | 4.77 | 7.96 | -3.44 | -29 | 10.5 | -1.66 | 5.38 | 8.64 | 0.924
5 | O=C1C(NS(=O)(=O)c2cc(F)cc(F)c2)CCN1Cc1ccccc1 (stereo not drawn) | -4.38 | 12.7 | -1.14 | -3.2 | 6.52 | 1.52 | 13.7 | 0.58 | 6.4 | 1.27 | -7.02
6 | O=C(Cn1cc(I)cn1)Nc1cccnc1 | -7.8 | 0 | 2.58 | 6.82 | 1.85 | -10.7 | 16.4 | 4.4 | 3.19 | 7.79 | -7.88
7 | CCN1CCN(C(=O)CCc2c(C)noc2Cl)CC1 | -4.13 | 10.5 | -2.91 | -3.24 | -9.24 | 4.32 | 5.16 | -6.25 | 3.45 | 6.17 | -1.51
8 | Cc1c[nH]nc1C1CCN(S(=O)(=O)N(C)C)CC1 | -3.15 | 1.35 | -2.65 | 1.12 | -7.12 | -1.16 | -3.59 | 9.82 | 2.15 | 6.49 | -2.55
